About 83,000 compounds went through this panel and 20% of them were active in at least one assay; those are over-represented in the sample as a whole.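 Growth was measured after 48 h exposure to one concentration of compound in 96-well plates. Values under 10 count as active.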 Unmarked numbers belong to inactive results. The source made the active and inactive calls.

The test system of this assay is HL-60(TB) leukemia. Nature of the assay: NCI-60 one-dose screen, 48 h (100 = growth as untreated, 0 = no growth, -100 = all killed). The settings on record: 10 µM unless noted.
As to `COc1ccc([C@H]2C(=O)N(c3cc(OC)c(OC)c(OC)c3)[C@@H]2c2ccc(OC)c(O)c2)cc1`, the growth is -21.2% (active).

As to `O=C(CSc1nc2ccccc2c(=O)n1-c1ccc(Cl)cc1)N/N=C/c1ccc(N2CCCCC2)cc1`, the growth was 108%.

In the case of `O=C1C(c2ccccc2)=C(N2CCc3ccccc32)OC1(Cl)Cl`, the growth is -14.6% (active).

For the molecule `CCN(CC)CCCC(C)NCC(=O)NC(c1ccc2c(c1)OCO2)c1cc(Cl)c2cccnc2c1O` (stereo not drawn), the growth is 7.29% (active).

With `O=C1[C@@H]2Cc3c([nH]c4ccccc34)[C@H](c3c(Cl)cccc3Cl)N2C(=O)CN1C1CCN(Cc2c(F)cccc2F)CC1`, the growth is 109%.

Turning to `Nc1ncc(-c2ccc3ncnc(Nc4cccc(Cl)c4F)c3c2)cn1`, the growth was 90.5%.

Turning to `COc1ccc(Cn2cc3c(c2-c2cc(OC)c(OC)c(OC)c2)CCc2c(CN4CCOCC4)noc2-3)cc1`, the growth was 1.3% (active).

Take `CC(C)(C)Nc1nc2c(OCCc3ccccc3)cccn2c1-c1cccc(Oc2ccccc2)c1`: the growth is 0.841% (active).

For `CC(=O)Oc1ccc(CCN2C(=O)CSC2=S)cc1`, the growth is 57%.

`N#C/C(=C\c1ccc(-c2ccc(F)cc2)o1)C(=O)Nc1ncc(Cc2ccc(Cl)cc2Cl)s1`: the growth was 22.5%.

With `O=C(Nc1ccc(F)c(F)c1)c1cc(-c2ccc(F)cc2F)ccc1O`, the growth is -30.8% (active).

Consider `CNC(=O)c1c(NC(=O)c2ccccc2C(F)(F)F)sc2c1CCC(=O)C2`, for which the growth is -10.5% (active).

`O=C1c2c(c3c4cc(Br)ccc4[nH]c3c3ccc4ccccc4c23)C(=O)N1CCN1CCNCC1`: the growth was 62.3%.

The record behind these values is PubChem BioAssay (NCI).
